Measured values published in PubChem BioAssay AID1159580 (chemical genetic matrix, 2015).
The whole screen tested about 5,500 compounds, of which about 2,000 (36%) were called active. Not shown: some 18% with an inconclusive outcome. Rule as the data show it: active = normalized growth mostly below about 0.91 (no sharp cut-off); inconclusive = no clear call, values can overlap the other calls; inactive = mostly above about 0.92. The list shows a part of the results.

Assay: chemical genetic growth profiling, strain panel (AID 1159580);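 also: tested at 20 µM; growth read once vehicle control cultures reached saturation at 30 °C; 1 = growth at the plate median or of vehicle wells; lower values mean less growth of the strain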
Details: growth OD

Measured: normalized growth

Oc1cc(O)c2c(c1)O[C@H](c1cc(O)c(O)c(O)c1)[C@H](O)C2
inactive: S. cerevisiae deletion strains, locus YJR043C, strain POL32, active compounds read low 1.05 | S. cerevisiae deletion strains, locus YJR066W, strain TOR1, active compounds read low 0.918 | S. cerevisiae deletion strains, locus YKL009W, strain mrt4, active compounds read low 0.976 | S. cerevisiae deletion strains, locus YKL068W, active compounds read low 1 | S. cerevisiae deletion strains, locus YKL085W, strain MDH1 (second series), active compounds read low 1 | S. cerevisiae deletion strains, locus YKL085W, strain MDH1, active compounds read low 1 | S. cerevisiae deletion strains, locus YKL160W, strain elf1, active compounds read low 1.01 | S. cerevisiae deletion strains, locus YKR001C, strain vps1, active compounds read low 0.973 | S. cerevisiae deletion strains, locus YKR026C, strain gcn3, active compounds read low 1.02 | S. cerevisiae deletion strains, locus YKR091W, strain srl3, active compounds read low 1.02 | S. cerevisiae deletion strains, locus YLL001W, strain dnm1, active compounds read low 1.03 | S. cerevisiae deletion strains, locus YLL026W, active compounds read low 1.02 | S. cerevisiae deletion strains, locus YLL041C, strain sdh2, active compounds read low 1.02 | S. cerevisiae deletion strains, locus YLR027C, strain aat2, active compounds read low 1 | S. cerevisiae deletion strains, locus YLR039C, strain RIC1, active compounds read low 1.05 | S. cerevisiae deletion strains, locus YLR058C, strain SHM2, active compounds read low 0.98 | S. cerevisiae deletion strains, locus YLR102C, strain apc9, active compounds read low 0.976 | S. cerevisiae deletion strains, locus YLR113W, strain HOG1, active compounds read low 0.977 | S. cerevisiae deletion strains, locus YLR221C, strain rsa3, active compounds read low 1.01 | S. cerevisiae deletion strains, locus YLR258W, strain gsy2, active compounds read low 1.01 | S. cerevisiae deletion strains, locus YLR262C, strain YPT6 (second series), active compounds read low 1.03 | S. cerevisiae deletion strains, locus YLR262C, strain YPT6, active compounds read low 1.06 | S. cerevisiae deletion strains, locus YLR268W, strain sec22, active compounds read low 0.98 | S. cerevisiae deletion strains, locus YLR320W, strain mms22, active compounds read low 1.04 | S. cerevisiae deletion strains, locus YLR330W, strain CHS5, active compounds read low 1.01 | S. cerevisiae deletion strains, locus YLR342W, strain FKS1 (second series), active compounds read low 0.996 | S. cerevisiae deletion strains, locus YLR342W, strain FKS1, active compounds read low 1.01 | S. cerevisiae deletion strains, locus YLR357W, strain rsc2, active compounds read low 0.986 | S. cerevisiae deletion strains, locus YLR370C, strain arc18, active compounds read low 1.01 | S. cerevisiae deletion strains, locus YLR371W, strain rom2, active compounds read low 0.981 | S. cerevisiae deletion strains, locus YLR384C, strain iki3, active compounds read low 1.03 | S. cerevisiae deletion strains, locus YLR418C, strain cdc73, active compounds read low 1.01 | S. cerevisiae deletion strains, locus YML016C, strain PPZ1, active compounds read low 0.981 | S. cerevisiae deletion strains, locus YML032C, strain rad52, active compounds read low 1.03 | S. cerevisiae deletion strains, locus YML120C, strain ndi1, active compounds read low 1.04 | S. cerevisiae deletion strains, locus YML124C, strain tub3, active compounds read low 0.999 | S. cerevisiae deletion strains, locus YMR058W, strain fet3, active compounds read low 0.945 | S. cerevisiae deletion strains, locus YMR078C, strain ctf18, active compounds read low 1 | S. cerevisiae deletion strains, locus YMR125W, strain sto1, active compounds read low 1.02 | S. cerevisiae deletion strains, locus YMR129W, active compounds read low 1.02 | S. cerevisiae deletion strains, locus YMR205C, strain PFK2, active compounds read low 1.06 | S. cerevisiae deletion strains, locus YMR223W, strain ubp8, active compounds read low 0.991 | S. cerevisiae deletion strains, locus YMR231W, strain pep5, active compounds read low 0.987 | S. cerevisiae deletion strains, locus YMR307W, strain GAS1, active compounds read low 1.07 | S. cerevisiae deletion strains, locus YNL067W, strain RPL9B, active compounds read low 0.984 | S. cerevisiae deletion strains, locus YNL071W, strain lat1, active compounds read low 1.03 | S. cerevisiae deletion strains, locus YNL153C, strain GIM3, active compounds read low 0.957 | S. cerevisiae deletion strains, locus YNL183C, strain NPR1, active compounds read low 0.951 | S. cerevisiae deletion strains, locus YNL209W, strain ssb2, active compounds read low 1 | S. cerevisiae deletion strains, locus YNL233W, strain BNI4, active compounds read low 0.987 | S. cerevisiae deletion strains, locus YNL248C, strain rpa49, active compounds read low 1.03 | S. cerevisiae deletion strains, locus YNL250W, strain rad50, active compounds read low 0.986 | S. cerevisiae deletion strains, locus YNL271C, strain bni1, active compounds read low 0.988 | S. cerevisiae deletion strains, locus YNL298W, strain CLA4, active compounds read low 0.969 | S. cerevisiae deletion strains, locus YNL307C, strain MCK1, active compounds read low 0.981 | S. cerevisiae deletion strains, locus YNL322C, strain KRE1 (second series), active compounds read low 1.02 | S. cerevisiae deletion strains, locus YNR049C, strain mso1, active compounds read low 1.02 | S. cerevisiae deletion strains, locus YNR052C, strain pop2, active compounds read low 0.994 | S. cerevisiae deletion strains, locus YOL012C, strain htz1 1.18 | S. cerevisiae deletion strains, locus YOL147C, strain pex11, active compounds read low 0.988 | S. cerevisiae deletion strains, locus YOR001W, strain rrp6, active compounds read low 1.03 | S. cerevisiae deletion strains, locus YOR061W, strain CKA2, active compounds read low 0.99 | S. cerevisiae deletion strains, locus YOR069W, strain VPS5, active compounds read low 0.99 | S. cerevisiae deletion strains, locus YOR070C, strain gyp1, active compounds read low 1 | S. cerevisiae deletion strains, locus YOR080W, strain dia2, active compounds read low 1.02 | S. cerevisiae deletion strains, locus YOR083W, strain WHI5, active compounds read low 1.01 | S. cerevisiae deletion strains, locus YOR106W, strain vam3, active compounds read low 0.999 | S. cerevisiae deletion strains, locus YOR136W, strain idh2, active compounds read low 0.976 | S. cerevisiae deletion strains, locus YOR144C, strain elg1, active compounds read low 1 | S. cerevisiae deletion strains, locus YOR184W, strain ser1, active compounds read low 1.02 | S. cerevisiae deletion strains, locus YOR231W, strain MKK1, active compounds read low 0.983 | S. cerevisiae deletion strains, locus YOR265W, strain rbl2, active compounds read low 1.02 | S. cerevisiae deletion strains, locus YOR270C, strain vph1, active compounds read low 1.1 | S. cerevisiae deletion strains, locus YOR290C, strain snf2, active compounds read low 1.02 | S. cerevisiae deletion strains, locus YOR316C, strain cot1, active compounds read low 0.98 | S. cerevisiae deletion strains, locus YPL051W, strain arl3, active compounds read low 1 | S. cerevisiae deletion strains, locus YPL055C, strain LGE1, active compounds read low 1.01 | S. cerevisiae deletion strains, locus YPL078C, strain atp4, active compounds read low 1.05 | S. cerevisiae deletion strains, locus YPL106C, strain sse1, active compounds read low 0.99 | S. cerevisiae deletion strains, locus YPL240C, strain hsp82, active compounds read low 1.02 | S. cerevisiae deletion strains, locus YPL256C, strain CLN2, active compounds read low 0.983 | S. cerevisiae deletion strains, locus YPR119W, strain clb2, active compounds read low 0.992 | S. cerevisiae deletion strains, locus YPR141C, strain kar3, active compounds read low 0.978 | S. cerevisiae deletion strains, locus YPR163C, strain tif3, active compounds read low 0.988 | S. cerevisiae deletion strains, locus YPR167C, strain met16, active compounds read low 1 | S. cerevisiae deletion strains, strain wtn01, active compounds read low 0.975 | S. cerevisiae strains, strain wild type, active compounds read low 1
